Experimental data from the supplement of paper PMC6555819.

These sequences were tested on RARb homodimer (NR concentration 270 nM) (assay: PBM binding z-score (relative to random genomic background probes); higher = stronger binding; sequences stand for … in GC…GCGATTGACAGCGTAGAATGAAGG).
Summary of the method: (§1)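 Antibodies against each partner of ligand-free nuclear receptor dimers (one per run) detected binding on custom Agilent 4×180K protein-binding microarrays after 1 h incubation. The double-stranded probes had 34-nt variable regions carrying direct-repeat seeds, single-nucleotide variants, half-site ablations and random human genomic background sequences. Binding z-scores, from regression-normalized fluorescence, use the random background probes as reference.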

Sequence	PBM binding z-score
TGAATGAGGTTAAAGATCACGGAACGTGGCGTCG	0.603
TATACAGGGTCAAAGGCCAGGGTACGAATGTCGA	3.71
CCTTACGGGACACGAGGTTATAGCACGACGAGCG	1.03
CTACCAAGGTGAACAAGGTCGTTGAATACTATTC	2.13
CCGACTGGGACAAGGTTACCATAACGCACAGCCA	0.97
CCTAGTTGGTCAAGTTCACACACGCTATAGGTAC	3.1
ATTAGCAGGCCAAGTTTGGGTCACTCAAACAAAG	2.04
GATACAGGGTCACGGCCAGAGTACGCGTATTGAT	3.98
GCTAGCAGGCCATTTGGGTCGCTCAATGACGGGC	-0.128
TCTAGCAGGCCAGAGGCTCACTCAAGAGGTACGG	-0.995
ATCGAAAGGTCGAAGCTGAGTATACCCACCCGAA	2.18
CATTCAGGGTCAGCTAGGCCAGAGTAGGGACGGC	3.59
TTTGCTAGGTCAGTTGGTCAGCTAACGAGCTGCC	2.57
ACAGACAGGTGCTGAAGGTAACTCAGGCTATCAT	-0.511
AGAAGGAGGTTAAGATCAGGGAAACAGAATACAT	1.51
AGAATGAGGTTAAGATCAGGCAAACAGAATACAT	0.764
CCTACTGGGCCAACGTCATTGATCAGTCAAAGCA	0.446
GCTAGCAGGCCGTTTGGGTCACTCAATGACGGGC	1.43

The sequences below were run on RARg:RXRa (NR concentration 270 nM, RXRa partner concentration 90 nM) in the same assay as above.
Summary of the method: as §1

Sequence	PBM binding z-score
ACTCGGAGTACAAAGGTCAGAGCTACGCCAGTGA	5.22
GCTCGCAGGACAAGGTCAGAGCTTTGTCCGTAGA	2.71
ATCGAAAGGTCGAAGGTGAGTATCCCCACCCGAA	3.95
GTACCAAGGTGAATAGGTCGTTGAGGAGTAGGCG	2.83
CCTACTGGGCCAAAAAGGTCATTGGTGCCGATAA	4.6
ACTATTAGTTGAGACGAGGGGAACCGATAGGTTG	0.21
TCAGACAGGTGAAGGTAACTTAGGTACGCAGTCG	0.797
GCCAGCAGGCCATTTGGGTCACTCAATGACGGGC	1.14
GCTATTAGTTGAAAGGGCAACTGAATGATTCTCG	1.45
TAGCCTAGGTCAAATCGGGCCAGTATACGCTATA	4.3
CAAACTAGGTCATCGGAAGGTCAAAGTCCGCATG	8.08
GGAACTAGGGCATTCGAGTTGATAGCATGGCGAT	0.292
TCTTGAAGATCAACAGGAGGTTAAGAAAGATCGA	1.45
ACAGACAGGTGAGTGAAGGTATCTCAGCTGGACG	-0.0868
CAAACTAGGTCAAGCTCAAAGTCGGTTTGTGCCA	4.06
AATACAGGGTCATCGTAGCCCAGAGTACGCACAG	5.57
CCTGCTAGGTCATGGTAAGCTAATCTACAGTATG	3.8
GCTAGCAGGCCATTTGGGTCACTCAGTGACGGGC	0.822
TCAGACAGGTGAAGATAACTCAGGTACGCAGTCG	0.712
CCAGACAGGTGAGAAGGTAACTTAGCCTCGATTA	0.486

Sequence	PBM binding z-score
TAGCCTAGGTCATGCGGTCCAGTATAGTGTCGGC	3.75
ACTAGTTGGTCAGCGGAGGTCACACACAATTCGG	3.96
TGAATGAGGTTAAAGATCACGGAACGTGGCGTCG	2.83
TATACAGGGTCAAAGGCCAGGGTACGAATGTCGA	5.77
CCTTACGGGACACGAGGTTATAGCACGACGAGCG	1.49
CTACCAAGGTGAACAAGGTCGTTGAATACTATTC	1.97
CCGACTGGGACAAGGTTACCATAACGCACAGCCA	0.731
CCTAGTTGGTCAAGTTCACACACGCTATAGGTAC	2.45
ATTAGCAGGCCAAGTTTGGGTCACTCAAACAAAG	2.39
GATACAGGGTCACGGCCAGAGTACGCGTATTGAT	6.54
GCTAGCAGGCCATTTGGGTCGCTCAATGACGGGC	-0.381
TCTAGCAGGCCAGAGGCTCACTCAAGAGGTACGG	-0.48
ATCGAAAGGTCGAAGCTGAGTATACCCACCCGAA	3.83
CATTCAGGGTCAGCTAGGCCAGAGTAGGGACGGC	4.64
TTTGCTAGGTCAGTTGGTCAGCTAACGAGCTGCC	2.76
ACAGACAGGTGCTGAAGGTAACTCAGGCTATCAT	-0.0198
AGAAGGAGGTTAAGATCAGGGAAACAGAATACAT	1.73
AGAATGAGGTTAAGATCAGGCAAACAGAATACAT	2.13
CCTACTGGGCCAACGTCATTGATCAGTCAAAGCA	-0.195
GCTAGCAGGCCGTTTGGGTCACTCAATGACGGGC	0.678

These sequences were tested on RARg homodimer (NR concentration 270 nM) in the same assay as above.
Summary of the method: as §1

Sequence	PBM binding z-score
ACTCGGAGTACAAAGGTCAGAGCTACGCCAGTGA	4.7
GCTCGCAGGACAAGGTCAGAGCTTTGTCCGTAGA	2.74
ATCGAAAGGTCGAAGGTGAGTATCCCCACCCGAA	3.71
GTACCAAGGTGAATAGGTCGTTGAGGAGTAGGCG	1.46
CCTACTGGGCCAAAAAGGTCATTGGTGCCGATAA	4.13
ACTATTAGTTGAGACGAGGGGAACCGATAGGTTG	0.42
TCAGACAGGTGAAGGTAACTTAGGTACGCAGTCG	0.756
GCCAGCAGGCCATTTGGGTCACTCAATGACGGGC	1.3
GCTATTAGTTGAAAGGGCAACTGAATGATTCTCG	1.31
TAGCCTAGGTCAAATCGGGCCAGTATACGCTATA	4.47
CAAACTAGGTCATCGGAAGGTCAAAGTCCGCATG	6.47
GGAACTAGGGCATTCGAGTTGATAGCATGGCGAT	0.971
TCTTGAAGATCAACAGGAGGTTAAGAAAGATCGA	0.367
ACAGACAGGTGAGTGAAGGTATCTCAGCTGGACG	0.333
CAAACTAGGTCAAGCTCAAAGTCGGTTTGTGCCA	4.98
AATACAGGGTCATCGTAGCCCAGAGTACGCACAG	4.42
CCTGCTAGGTCATGGTAAGCTAATCTACAGTATG	4.48
GCTAGCAGGCCATTTGGGTCACTCAGTGACGGGC	1.04
TCAGACAGGTGAAGATAACTCAGGTACGCAGTCG	0.748
CCAGACAGGTGAGAAGGTAACTTAGCCTCGATTA	0.577

Sequence	PBM binding z-score
TAGCCTAGGTCATGCGGTCCAGTATAGTGTCGGC	4.51
ACTAGTTGGTCAGCGGAGGTCACACACAATTCGG	4.21
TGAATGAGGTTAAAGATCACGGAACGTGGCGTCG	1.49
TATACAGGGTCAAAGGCCAGGGTACGAATGTCGA	5.14
CCTTACGGGACACGAGGTTATAGCACGACGAGCG	1.14
CTACCAAGGTGAACAAGGTCGTTGAATACTATTC	1.95
CCGACTGGGACAAGGTTACCATAACGCACAGCCA	0.756
CCTAGTTGGTCAAGTTCACACACGCTATAGGTAC	2.72
ATTAGCAGGCCAAGTTTGGGTCACTCAAACAAAG	1.91
GATACAGGGTCACGGCCAGAGTACGCGTATTGAT	6.18
GCTAGCAGGCCATTTGGGTCGCTCAATGACGGGC	-0.146
TCTAGCAGGCCAGAGGCTCACTCAAGAGGTACGG	-0.695
ATCGAAAGGTCGAAGCTGAGTATACCCACCCGAA	3.5
CATTCAGGGTCAGCTAGGCCAGAGTAGGGACGGC	5.03
TTTGCTAGGTCAGTTGGTCAGCTAACGAGCTGCC	3.54
ACAGACAGGTGCTGAAGGTAACTCAGGCTATCAT	0.00684
AGAAGGAGGTTAAGATCAGGGAAACAGAATACAT	1.36
AGAATGAGGTTAAGATCAGGCAAACAGAATACAT	1.63
CCTACTGGGCCAACGTCATTGATCAGTCAAAGCA	-0.0642
GCTAGCAGGCCGTTTGGGTCACTCAATGACGGGC	0.649
